Source: PubChem (National Center for Advancing Translational Sciences (NCATS))
The list is not random: actives were taken first. Their share in the collection is about 2.7%.
IP6K1 inhibitor = blocks human inositol hexakisphosphate kinase 1 | Q92551 | IP6K1 kinase, ADP-Glo luminescence, 2 h; active compounds read low | activity change, % (series mostly up to about 58 µM) | 140,000 tested, 0.81% active; in the data active = activity change below about -25%
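ADP-Glo luminescence measures ADP made by human IP6K1 during a 2 h RT reaction with ATP/IP6 (mix at 1.3 mM/130 uM); top library doses 57.5 and 19.1 uM final.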
KDM5B inh = blocks human KDM5B histone demethylase activity; Q9UGL1; KDM5B demethylase, FDH-coupled NADH fluorescence (FDH is formaldehyde dehydrogenase); Potency, µM (highest dose often 57.7 µM), hits mostly inhibitors; 220,000 tested, 2.6% active; AID 1347165; active = well fitted inhibition curve with a large enough effect; inconclusive = small, poorly fitted or top-dose-only effect; inactive = no such curve, though single readings can be large or run the other way; note: nearly all actives have a fitted effect of over 70% in size
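Here, H3K4me3 peptide (12.5 µM in substrate mix) is demethylated by KDM5BΔAP, 200 nM final, after 10 min compound exposure. Formaldehyde product is coupled through FDH (0.25 U/mL in mix) to NADH fluorescence; 30-min ΔRFU feeds dose-response curves.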
Of the large screens only hits and unclear results are named; the others gave an inactive call; ! = a repeat was not active.

CCN(CC)S(=O)(=O)c1cc(NC(=S)Nc2ccccc2F)ccc1C	none (no result: IP6K1 inhibitor)
O=C(N[C@H]1CCN2C(=O)c3cc(/C=C/c4ccccc4)ccc3NC(=O)[C@H]12)c1cnccn1	KDM5B inh inconclusive
COc1ccccc1-c1[nH]nc2ncc(-c3cccc(O)c3)nc12	KDM5B inh 35µM
O=C(c1ccc2cc[nH]c2c1)N1CCC2(CC1)N=C(c1cccc(Br)c1)NO2	KDM5B inh 28µM
COc1ccc(Cl)cc1-c1ccc2c(c1)C(=O)N1CCN(C(=O)C3CCCC3)C[C@H]1C(=O)N2	KDM5B inh 20µM
COc1ccc(-c2ncc3c(n2)OCCN(C)C3=O)cc1OC	KDM5B inh 28µM
CC(C(=O)N1CCCCC1)N(C)CC(=O)Nc1ccc(Cl)c(C(F)(F)F)c1 (stereo not given)	none (no result: IP6K1 inhibitor)
COc1ccc(CNC(=O)C2CCCN(c3nccc(Nc4ccccc4F)n3)C2)cc1 (stereo not given)	none (no result: KDM5B inh)
COc1ccc(-c2ccnc(N[C@H]3CO[C@H]4[C@@H]3OC[C@H]4OC(=O)Nc3ccc(C(C)=O)cc3)n2)cc1	none
CCOc1ccccc1-c1noc(-c2nnn3c2COC(c2ccc(F)cc2)C3)n1 (stereo not given)	KDM5B inh inconclusive
O=C(NCCCOC1CCCCC1)c1cc(=O)[nH]c2ccccc12	none (no result: IP6K1 inhibitor)
Cc1ccc(C(=O)NC2CCN(c3ccnc4ccnn34)C2)cc1 (stereo not given)	none (no result: KDM5B inh)
COc1cc(-c2nc(-c3c(C)noc3C)cc3c2cc(C)n3CCN(C)C)ccn1	KDM5B inh 32µM
Cc1cn2nc(C(=O)NCc3cccnc3)cc2c(N2CCCC2)n1	none
COCCNC(=O)c1ccc(CC2CCN(C(=O)CCc3ccc(OC)cc3)CC2)cc1	none
Cc1nc2ccccc2c(C)c1CC(=O)NC1CCCCCC1	none (no result: IP6K1 inhibitor)
CCNC(=O)CSc1cc(C)c2ccccc2n1	none (no result: IP6K1 inhibitor)
CCN1CCC(N2CCC3(CC2)NCCc2c3[nH]c3ccc(OC)cc23)CC1	KDM5B inh inconclusive
Cc1noc(C)c1Cn1ccn2nc3c(c2c1=O)CCCC3	none
c1ccc(CSc2nc3ncccc3[nH]2)cc1	none
COc1ccc(-c2cnc(NCc3ccccc3)c3c2CCO3)cc1	KDM5B inh inconclusive
CC(C)NC(=O)N1CCNc2cnc(Nc3cccc(F)c3)nc2C1	KDM5B inh 32µM
Cn1ncc2c(C(=O)Nc3ccc(F)cc3)cc(-c3ccccc3C(F)(F)F)nc21	none (no result: KDM5B inh)
CS(=O)(=O)N(Cc1cccnc1)C1CN(C(=O)c2cc3ccccc3[nH]2)C1	KDM5B inh inconclusive
COc1ccc(OC)c(CN2CCNc3cnc(-c4ccccc4)cc3C2)c1	KDM5B inh 32µM
COc1ccc(-c2cc3c(=O)n(CCNC(=O)c4ccccc4C)ccn3n2)cc1	KDM5B inh 20µM
CCCCc1noc(C(C)N2CCC(c3ccnn3CCO)CC2)n1 (stereo not given)	none (no result: IP6K1 inhibitor)
COc1cccc(NC(=O)c2cnc3c(c2)N(C(=O)Cc2ccccc2OC)CCC3)c1	none
CN1CCOc2c(C(=O)NCc3cccnc3)cc(-c3ccccc3)cc21	KDM5B inh 28µM
O=C(NCc1cccc(C(F)(F)F)c1)c1ccc2nnc(-c3cc(C(F)(F)F)cc(C(F)(F)F)c3)n2c1	none (no result: KDM5B inh)
CC(SCc1ccccc1)C(=O)c1c[nH]c2ccccc12 (stereo not given)	none (no result: IP6K1 inhibitor)
O=C(c1ccncc1)N1CC[C@](O)(c2ccccc2)[C@H](N2CCCC2)C1	KDM5B inh inconclusive
O=C(NCCc1ccc(Cl)cc1)c1nc(-c2cccnc2)c2ccccn12	KDM5B inh inconclusive
Cn1ncc2c(N)nc(NC3CC(c4cc(=O)[nH]c(C5CC5)n4)C3)nc21 (stereo not given)	KDM5B inh 20µM
Cc1noc([C@@H]2CN(Cc3ccccc3C)C[C@H]2CO)n1	none
CC1(C)CN(C(=O)C2CCCO2)CCO1 (stereo not given)	none (no result: IP6K1 inhibitor)
CC(C)(C)c1nnc([C@H]2CCN(Cc3cnc4ccccc4c3)C2)o1	KDM5B inh 35.5µM
CC(C)CNC(=O)c1ccc2oc(-c3ccnc(Cl)c3)nc2c1	none (no result: KDM5B inh)
COc1ccc2nc(-n3ncc4c3NC(=O)CC4c3ccc(O)c(OC)c3)sc2c1 (stereo not given)	none (no result: IP6K1 inhibitor)
c1ccc(-c2nc3ncccc3[nH]2)cc1	KDM5B inh 32µM!
COC(=O)[C@@H]1Cc2c([nH]c3ccccc23)[C@H]2C[C@@H](N3CCOCC3)C[C@@H](c3ccc(F)cc3)N21	KDM5B inh 13µM
COc1cc(-c2ccnc3nc(-c4cccs4)nn23)cc(OC)c1OC	KDM5B inh 14µM
O=C(Cn1nc2c(cc1=O)CCCCC2)N1CC=C(c2c[nH]c3ccccc23)CC1	KDM5B inh 18µM
N#Cc1cccc(C(=O)N2CCNc3cnc(Nc4cccc(F)c4)nc3C2)c1	none
Cc1nn(Cc2ccccc2)c(C)c1[C@@H]1C=C[C@@H](NC(=O)c2ccc(F)c(Cl)c2)C1	KDM5B inh 28µM
